Growth inhibition data for eight compounds are collected here from PubChem BioAssay (NCI).

The structures appear in SMILES notation. The panel holds about 79,000 compounds, 15% with a hit somewhere; the sample as a whole holds those more often. Unmarked numbers belong to inactive results. Calls of active or inactive are those of the source. Rule as the data show it: active = growth inhibition above about 70%; inactive = the rest.

The assay is described as follows: NCI Yeast Anticancer Drug Screen. Data for the wt2 strain (AID 169).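 Also: 0% = growth of vehicle-treated yeast cultures.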 The following applies: S. cerevisiae wt2 strain growth inhibition, active compounds read high. The procedure:
Growth inhibition of yeast strains with defined genetic alterations is measured as a screen for potential anti-cancer activity. Selected strains with alterations in DNA damage repair or cell cycle control were exposed to compounds and growth inhibition was measured relative to vehicle treated controls. The strain used in this assay is wt2

Regarding `OC(c1ccc(Br)cc1)C(Cl)(Cl)Cl` (stereo not given), the growth inhibition runs as follows: (at 1.2 µM) -17%; (at 3.7 µM) -15%; (at 11.0 µM) -21%; (at 33.0 µM) 78% (active); (at 100.0 µM) 98% (active).
Consider `Nc1nc(N)c(-c2ccc(Cl)c(Cl)c2)c(CP(Cl)(Cl)(Cl)Br)n1`, for which the growth inhibition was 7% (at 1.2 µM); 18% (at 3.7 µM); 56% (at 11.0 µM); 80% (active) (at 33.0 µM); 94% (active) (at 100.0 µM).
Taken in the same sequence, the figures for `CC12CCC(C1)C(C)(C)C2OC(=O)c1ccccc1N` (stereo not given) were -10%, -8%, -21%, -8% and 7%.
In the same order, the values of `CCS(=O)(=O)[O][Sn]([CH2]C)([CH2]C)[O]S(=O)(=O)CC` are -32%, -21%, -26%, -4% and 77% (active).
Take `CC(C)(C)c1cc([N+](=O)[O-])cc([N+](=O)[O-])c1O`: the growth inhibition is, setting by setting: (at 1.2 µM) -35%; (at 3.7 µM) -29%; (at 11.0 µM) -11%; (at 33.0 µM) 23%; (at 100.0 µM) 47%.
Taken in the same sequence, the figures for `N#CC(C#N)=Cc1ccc(C#N)cc1` were -1%, -1%, -1%, 1% and 5%.
With `CN(C)CCSC1=Nc2ccc(Cl)cc2C(c2ccccc2Cl)=NC1`, the growth inhibition was -3% (at 1.2 µM); -3% (at 3.7 µM); -8% (at 11.0 µM); -6% (at 33.0 µM); 63% (at 100.0 µM).
On to `Cc1c([N+](=O)[O-])oc2ccc3ccccc3c12`, for which the growth inhibition is 1% (at 1.2 µM); 2% (at 3.7 µM); 6% (at 11.0 µM); 14% (at 33.0 µM); 26% (at 100.0 µM).
